Hits are enriched below; roughly 1.7% of the tested compounds scored in any of these assays.
MT1-MMP txn act = activates MT1-MMP transcription | HT1080 MT1-MMP promoter luciferase reporter, luminescence, overnight; stronger effect = higher value | activation factor at 10 µM | 86,000 compounds, 0.16% hits;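 active = activation factor of at least 2 for MT1-MMP transcription at 10 µM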
Smad3 inh = Smad3 (human) transcription factor binding inhibition; TR-FRET Smad3/Dy647-FoxH1 peptide binding, europium anti-His; inhibition, % at 25 µM; 88,000 compounds, 0.29% hits; P84022; AID 630;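 active = compounds that reduce the energy-transfer binding signal between the protein and its labelled peptide by more than half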;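 also: 0% = Smad3 plus labelled peptide maximal FRET and 100% = peptide-only background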
Target sequence (P84022 whole entry, looked up): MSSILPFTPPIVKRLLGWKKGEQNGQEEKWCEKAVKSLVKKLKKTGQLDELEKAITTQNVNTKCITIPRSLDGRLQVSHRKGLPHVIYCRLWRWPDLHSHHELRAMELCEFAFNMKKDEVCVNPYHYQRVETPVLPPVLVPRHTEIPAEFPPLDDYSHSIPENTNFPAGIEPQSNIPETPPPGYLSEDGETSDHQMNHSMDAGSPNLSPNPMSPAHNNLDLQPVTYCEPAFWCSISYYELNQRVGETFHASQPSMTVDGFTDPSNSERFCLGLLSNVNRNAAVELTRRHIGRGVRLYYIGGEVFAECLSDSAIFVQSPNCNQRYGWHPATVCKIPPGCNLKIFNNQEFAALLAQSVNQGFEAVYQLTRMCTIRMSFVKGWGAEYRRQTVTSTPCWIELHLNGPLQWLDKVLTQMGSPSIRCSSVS
Measles CPE = protection of cells from measles virus. Measles virus-infected cells, CPE protection, absorbance. protection (pct of control), % at 4 µM. 140,000 compounds, 1.5% hits; in the data active = protection mostly above about 24%, no sharp cut-off; inactive = mostly below about 26%
* hit, by the source's call; [ ] = dose if it differs, or a comment.

Results for CN1C(=O)C(=Cc2ccc(N3CCOCC3)o2)C(=O)N(C)C1=O ?
Measles CPE: 25

How did CC1=C2C(=O)[C@H]3[C@@H](CC=C4C[C@@H](O)CC[C@@]43C)[C@@H]2CC[C@@]12O[C@@H]1C[C@H](C)CN[C@H]1[C@@H]2C do in these assays?
Smad3 inh: 7

How did CCN(CC)P(=O)(NC(=O)C(Cl)(Cl)Cl)N(CC)CC.[Cl-].[Cl-].[Cl-].[Nd+3] do in these assays?
MT1-MMP txn act: 1; Smad3 inh: 67*[fluorescence artefact?]; Measles CPE: 5

Results for O=C(Nc1cccc2ccccc12)c1nn(C23CC4CC(CC(C4)C2)C3)cc1Br ?
Measles CPE: 38*

How did O=P(O)(OP(=O)(O)c1ccccc1)c1ccccc1 (tested in a mixture with another compound) do in these assays?
Smad3 inh: -1

How did COC(=O)[C@@H]1C(=O)[C@H](C(=O)OC)[C@@H]2CC[C@H]1N2C do in these assays?
Smad3 inh: -3

How did O=S(=O)(NCCO)c1cc[c]([Sb](=[O])([OH])[OH])cc1 do in these assays?
Smad3 inh: 3

What do the screens show for `C[C@H](O)[C@H]1CC[C@H]2[C@@H]3CCC4=CC(=O)CC[C@]4(C)[C@H]3CC[C@]12C`?
Measles CPE: 24

How did COc1ccc(CN2CCCCC2c2cccnc2)cc1C (configuration not stated) do in these assays?
MT1-MMP txn act: 1.2; Smad3 inh: 11; Measles CPE: 38*

How did C=CCn1c(O)c(C=NCCN2CCNCC2)c(=O)[nH]c1=O do in these assays?
MT1-MMP txn act: 1.1; Smad3 inh: 7; Measles CPE: 2

How did CCc1ccc(CCN2CCCCC2)nc1 do in these assays?
Smad3 inh: -2

How did C[C@@]12CC[C@@H]3[C@H](CCC4=CC(=O)CC[C@H]43)[C@H]1CC[C@H]2OC1(O)C(=O)c2ccccc2C1=O do in these assays?
Smad3 inh: 54*

Results for c1ccc(C[N+]23CN4CN(CN(C4)C2)C3)cc1 ?
Smad3 inh: -14

Results for Cc1cc(OCc2ccc([N+](=O)[O-])cc2)c2c3c(c(=O)oc2c1)CCCC3 ?
Measles CPE: 46*

What do the screens show for `c1ccc2c([C@@H]3CCN(CCN4CCOCC4)C3)c[nH]c2c1`?
Smad3 inh: 23

Results for CCN1CCN(Cc2cc(C(C)(C)C)c(O)c(C(C)(C)C)c2)CC1 ?
MT1-MMP txn act: 1.1; Smad3 inh: 10; Measles CPE: 60*

How did CC(=O)NC1CC2CCCC(C1)N2 (configuration not stated) do in these assays?
MT1-MMP txn act: 1.3; Smad3 inh: 12; Measles CPE: 28

Results for Cc1cc(OCc2nn[nH]n2)c2c3c(c(=O)oc2c1)CCCC3 ?
MT1-MMP txn act: 1.2; Smad3 inh: 2; Measles CPE: 4

What do the screens show for `Cc1nc2ccccc2c(=O)n1-c1ccccc1C(F)(F)F`?
Measles CPE: 32

How did C[C@]12CC[C@H](O)C[C@@H]1CC[C@H]1[C@H]2CC[C@]2(C)[C@@H]1CC[C@H]2C(=O)C[C@H](O)C(F)(F)F do in these assays?
Smad3 inh: 0

How did O=c1[nH]c(=O)n(CCC2=CCCCC2)c(O)c1C=NCCN1CCNCC1 do in these assays?
MT1-MMP txn act: 1.1; Smad3 inh: -4; Measles CPE: 35*

Results for Fc1ccc(C(OCCN2CCCC2)c2ccc(F)cc2)cc1 ?
Measles CPE: 4

Results for C(=NC12CN3CN(CN(C3)C1)C2)c1cccs1 ?
Measles CPE: 55*

What do the screens show for `N[C@@H](Cc1ccccc1)P(=O)(O)O`?
Smad3 inh: -2

Results for O=C(O)[C@@H](O)[C@@H](O)[C@@H]1[O][Sb][O][C@@H]1CO ?
Smad3 inh: 16

Results for O=c1[nH]c2ccccc2o1 ?
Measles CPE: 45*

Results for CCOC(=O)C1(c2ccccc2)CCN(CC(=O)Nc2cccc3ccccc23)CC1 ?
Measles CPE: 8

How did CC(=O)OC1=CC2=CC[C@H]3[C@@H]4CCC(=O)[C@@]4(C)CC(=O)[C@]3(S)[C@]2(C)CC1 do in these assays?
Smad3 inh: 35

What do the screens show for `N#CS.N=C=S.N=C=S.[Cu].[NH2-].[NH2-].[NH2-].[NH2-].c1ccc2ncccc2c1`?
Smad3 inh: 63*

How did COc1cccc(CN2CCCCC2c2cccnc2)c1 (configuration not stated) do in these assays?
MT1-MMP txn act: 1.1; Smad3 inh: -1; Measles CPE: 12

How did c1ccc2cc3cc4ccccc4cc3cc2c1 do in these assays?
MT1-MMP txn act: 1.8; Smad3 inh: 4

Results for CC[C@@H]1[C@@H]2Cc3ccc(O)cc3[C@@]1(CC)CCN2C ?
Smad3 inh: 19

What do the screens show for `Fc1ccc(C(OCCN2CCCC2)c2ccc(Br)cc2)cc1` (configuration not stated)?
Measles CPE: 54*

How did CCN1CCN(Cc2ccc(C)cc2)CC1 do in these assays?
MT1-MMP txn act: 1.1; Smad3 inh: -4; Measles CPE: 6

Results for Cn1c(=O)c2[nH]cnc2n(C)c1=O.[CH2-][C@H](Cc1cccc2cc(C(=O)O)c(=O)oc12)OC.[Hg].[OH-] ?
Smad3 inh: 68*

Results for Cc1nc2ccccc2c(=O)n1-c1ccc(F)cc1 ?
MT1-MMP txn act: 1.1; Smad3 inh: -26; Measles CPE: 31*

Results for C[C@@H]1[C@@H](C)N1C[C@H](O)Cn1ccnc1[N+](=O)[O-] (some centres not stated) ?
Smad3 inh: -5

What do the screens show for `O=C(O)[C@@H](Br)[C@H](Br)C(=O)O`?
Smad3 inh: -6

What do the screens show for `C[C@]12Cc3cnc(-c4ccccc4)nc3C[C@@H]1CC[C@H]1[C@H]2CC[C@@]2(C)[C@H]1CC[C@]2(C)O`?
Smad3 inh: -2

How did CCCN1C2CCCC1CC(NC(C)=O)C2 (configuration not stated) do in these assays?
MT1-MMP txn act: 1.1; Smad3 inh: 4; Measles CPE: 49*

Results for CN1C(=O)C(=Cc2ccc(-c3cccc(Cl)c3)o2)C(=O)N(C)C1=O ?
Measles CPE: 20*

What do the screens show for `NC(CCl)=N[C@H]1CN2CCC1CC2`?
Smad3 inh: -15
